Our source for the Potency, outcome and IC50 (viability decrease) values is PubChem BioAssay (NCATS).

SMILES strings stand for the structures. Results filed as inconclusive are left out. Activity calls are given as the source filed them. Unless noted, the call rests on the fitted dose curve.

The nature of assay [1]: P-glycoprotein substrates identified in KB-8-5-11 adenocarcinoma cell line, qHTS therapeutic library screen (AID 1346987; active means well fitted curve in the direction sought with a large enough effect; an effect the other way counts as inactive or inconclusive; further: nearly all actives have a fitted effect of over 65% in size; further: potency means the concentration at half of the fitted maximal effect). The method, boiled down: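 KB-8-5-11: colchicine-selected sub-line of KB-3-1 over-expressing P-gp; assay medium lacked colchicine. 72 h drug exposure at 37 degree C, CellTiter-Glo.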
Assay [2] in a line: Natriuretic polypeptide receptor (hNpr1) antagonism - Pilot counterscreen GloSensor control cell line (AID 1347045). Further: series mostly up to about 38 µM. The method, boiled down:
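HEK293 cells carrying the GloSensor cGMP sensor (GIP/pGS-40F) were loaded with 2% GloSensor reagent for 2 h, exposed to compounds for 30 min, and then stimulated with 50 uM sodium nitroprusside for 20 min at room temperature.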

For assay [3], the target named is Atrial natriuretic peptide receptor 1 (Homo sapiens) (UniProt P16066). As to the kind of experiment: Natriuretic polypeptide receptor (hNpr1) antagonism - Pilot screen (AID 1347049).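 Further: agonist-evoked cGMP luminescence read 20 min after hNppA addition; series mostly up to about 58 µM.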 The method, boiled down:
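HEK293 cells co-expressing hNpr1 and the GloSensor pGS-40F cGMP luciferase sensor were preloaded with 2% GloSensor reagent for 2 h. Compounds were added for 30 min at room temperature, then cells were stimulated with 0.1 nM hNppA for 20 min before luminescence readout.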

The target in assay [4] is Atrial natriuretic peptide receptor 2 (Homo sapiens) (UniProt P20594). As to the kind of experiment: Natriuretic polypeptide receptor (hNpr2) antagonism - Pilot subtype selectivity assay (AID 1347050). In outline: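 cGMP-sensor HEK293/hNpr2 cells; 2% GloSensor reagent 2 h RT; compounds 30 min; baseline luminescence read; 1 nM hNppC agonist 20 min RT; final luminescence read by CCD camera. Antagonism = reduced post-agonist signal.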

Assay [5] in a line: NS1 protein of Zika virus - qHTS assay to identify small molecule inhibitors in human HEK 293 cells (AID 1347053; active means well fitted curve in the direction sought with a large enough effect; an effect the other way counts as inactive or inconclusive; further: series mostly up to about 46 µM; nearly all actives have a fitted effect of over 55% in size). The method, boiled down: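 HEK 293 cells pretreated with compound for 1 h, then infected with ZIKV MR766 (MOI 0.5) for 24 h at 37 C. NS1 detected by TR-FRET with two anti-NS1 antibodies; normalized to uninfected (0%) and infected (100%) wells.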
In assay [6] the target is Tyrosine-protein phosphatase non-receptor type substrate 1 (Homo sapiens) + Leukocyte surface antigen CD47 (Homo sapiens) (UniProt P78324+Q08722). Kind of assay: CD47-SIRPalpha protein protein interaction - LANCE assay qHTS validation (AID 1347057; active means well fitted curve in the direction sought with a large enough effect in the signal ratio, with a control signal flat, not every such curve was filed as active; the % refers to the signal ratio; further: series mostly up to about 38 µM). In outline: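 First, His-tagged CD47 and Eu-labelled anti-His antibody met the compound for 30 min; next, site-specifically biotinylated SIRPalpha was added for 30 min; finally streptavidin-APC was added before reading the TR-FRET ratio.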
(In general: TR-FRET usually uses a lanthanide donor and a delayed reading to cut background.)

Assay [7] can be described thus: Identifying Small Molecule Inhibitors of Pancreatic Cancer Stem Cells (A2780, Spheroid) (AID 1259357; active means well fitted curve in the direction sought with a large enough effect; an effect the other way counts as inactive or inconclusive;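 further: spheroids pre-formed over 14 days in stem cell medium on hydrogel; potency means the concentration at half of the fitted maximal effect; compound exposure lasted 48 h before the ATP luminescence read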). Particulars: A2780 spheroid viability. In outline:
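Spheroids grown 14 days in stem cell media on nonadherent hydrogel before screening; cells attached 4 h, then compound exposure 48 h at 37C, 5% CO2. CellTiter-Glo luminescence normalized to DMSO (no inhibition) and no-cell wells (full inhibition).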

The nature of assay [8]: Identifying Small Molecule Inhibitors of Pancreatic Cancer Stem Cells (A278, Adherent) (AID 1259361; active means well fitted curve in the direction sought with a large enough effect; an effect the other way counts as inactive or inconclusive;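 further: viability read after 48 h compound exposure; nearly all actives have a fitted effect of over 35% in size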). In outline: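 Viability is scored by CellTiter-Glo luminescence 48 h after dosing, expressed as percent activity against vehicle and no-cell references. Spheroid formats rely on cells cultured 14 days in stem cell media beforehand.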
The nature of assay [9]: Identifying Small Molecule Inhibitors of Pancreatic Cancer Stem Cells (Panc1, Adherent) (AID 1259362; active means well fitted curve in the direction sought with a large enough effect; an effect the other way counts as inactive or inconclusive;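 further: compound exposure lasted 48 h before the viability read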). In outline:
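Luminescent ATP readout (CellTiter-Glo) quantifies surviving cells after a 48 h drug incubation. Normalization uses DMSO wells as no inhibition and media-only wells as full inhibition; bortezomib served as positive control.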

A short description of assay [10]: P-glycoprotein substrates identified in KB-3-1 adenocarcinoma cell line, qHTS therapeutic library screen (AID 1346986; active means well fitted curve in the direction sought with a large enough effect; an effect the other way counts as inactive or inconclusive; further: nearly all actives have a fitted effect of over 60% in size). To be noted: outcome: dose series up to 44.5 µM. Here is the method: The ATP-binding cassette transporters P-glycoprotein (P-gp) is known to limit brain penetration of many chemotherapy drugs. […] We used the CellTiter-Glo viability assay to test library compounds against the parental KB-3-1 human cervical adenocarcinoma cell line and the colchicine-selected sub-line KB-8-5-11 that over-expresses P-gp. KB-8-5-11 cells were also tested in the presence of a P-gp inhibitor (tariquidar) to assess reversability of transporter-mediated resistance. Of the tested compounds, a total of 90 P-gp substrates were identified including 55 newly identified P-gp substrates. Substrates were confirmed using an orthogonal killing assay against HEK-293 cells transfected with P-gp. As exemplars, we confirmed that AT7159 (cyclin-dependent kinase inhibitor); AT9283, (Janus kinase 2/3 inhibitor); ispinesib (kinesin spindle protein inhibitor); gedatolisib (PKI-587, phosphoinositide 3-kinase/mammalian target of rampamycin inhibitor); GSK-690693 (AKT inhibitor); and KW-2478 (heat shock protein 90 inhibitor) were substrates , and direct ATPase stimulation was assessed. […]
All cell lines were plated into 1536-well plates at 500 cells/well in 5 uL media. […] CellTiter-Glo reagent (Promega) was dispensed into the wells, incubated for 5 min and luminescence was read on a ViewLux instrument (Perkin-Elmer). […]
(Quantitative high-throughput screening tests each substance at several concentrations.)

Sequence of Atrial natriuretic peptide receptor 2 (Homo sapiens) (P20594 whole entry, looked up): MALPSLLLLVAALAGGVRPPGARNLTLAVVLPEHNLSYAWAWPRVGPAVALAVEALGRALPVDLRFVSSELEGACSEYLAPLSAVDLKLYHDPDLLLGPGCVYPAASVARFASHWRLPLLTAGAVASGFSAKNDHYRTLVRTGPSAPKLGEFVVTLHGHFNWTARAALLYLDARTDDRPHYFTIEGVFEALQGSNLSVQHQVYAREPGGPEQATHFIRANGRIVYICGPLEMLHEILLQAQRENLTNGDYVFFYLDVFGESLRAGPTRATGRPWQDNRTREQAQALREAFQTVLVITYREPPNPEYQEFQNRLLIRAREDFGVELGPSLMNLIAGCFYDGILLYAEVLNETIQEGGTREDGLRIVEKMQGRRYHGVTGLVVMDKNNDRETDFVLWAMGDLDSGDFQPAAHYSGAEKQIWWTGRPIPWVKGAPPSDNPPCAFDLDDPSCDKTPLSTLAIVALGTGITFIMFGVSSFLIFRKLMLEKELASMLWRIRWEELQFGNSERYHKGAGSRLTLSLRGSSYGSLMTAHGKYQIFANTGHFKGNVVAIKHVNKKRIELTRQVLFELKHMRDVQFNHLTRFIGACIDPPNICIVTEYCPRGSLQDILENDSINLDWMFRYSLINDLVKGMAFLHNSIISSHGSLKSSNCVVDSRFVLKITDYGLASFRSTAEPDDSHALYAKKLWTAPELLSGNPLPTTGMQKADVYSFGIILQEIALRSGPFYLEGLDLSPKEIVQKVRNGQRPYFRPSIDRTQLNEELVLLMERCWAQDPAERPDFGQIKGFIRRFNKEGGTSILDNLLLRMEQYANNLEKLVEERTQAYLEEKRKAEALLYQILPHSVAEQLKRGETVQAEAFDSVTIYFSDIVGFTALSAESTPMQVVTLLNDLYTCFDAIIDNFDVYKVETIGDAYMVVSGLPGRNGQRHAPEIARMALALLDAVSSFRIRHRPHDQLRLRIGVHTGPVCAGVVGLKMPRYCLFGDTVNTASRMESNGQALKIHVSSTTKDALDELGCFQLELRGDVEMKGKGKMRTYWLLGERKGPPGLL
Sequence of Tyrosine-protein phosphatase non-receptor type substrate 1 (Homo sapiens) + Leukocyte surface antigen CD47 (Homo sapiens) (P78324 whole entry, looked up): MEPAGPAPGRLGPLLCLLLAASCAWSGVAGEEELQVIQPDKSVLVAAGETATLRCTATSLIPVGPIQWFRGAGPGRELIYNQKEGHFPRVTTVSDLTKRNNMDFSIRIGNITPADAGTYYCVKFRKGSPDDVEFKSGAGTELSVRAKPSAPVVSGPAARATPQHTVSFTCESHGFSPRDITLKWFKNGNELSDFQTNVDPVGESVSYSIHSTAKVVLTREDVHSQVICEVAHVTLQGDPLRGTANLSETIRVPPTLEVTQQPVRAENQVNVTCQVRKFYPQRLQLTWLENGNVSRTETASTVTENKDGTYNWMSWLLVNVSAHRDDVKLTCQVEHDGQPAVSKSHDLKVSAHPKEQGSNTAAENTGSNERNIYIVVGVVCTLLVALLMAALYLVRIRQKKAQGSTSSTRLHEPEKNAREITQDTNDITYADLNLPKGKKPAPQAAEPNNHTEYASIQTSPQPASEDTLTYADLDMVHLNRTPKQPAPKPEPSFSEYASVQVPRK
Sequence of Tyrosine-protein phosphatase non-receptor type substrate 1 (Homo sapiens) + Leukocyte surface antigen CD47 (Homo sapiens) (Q08722 whole entry, looked up): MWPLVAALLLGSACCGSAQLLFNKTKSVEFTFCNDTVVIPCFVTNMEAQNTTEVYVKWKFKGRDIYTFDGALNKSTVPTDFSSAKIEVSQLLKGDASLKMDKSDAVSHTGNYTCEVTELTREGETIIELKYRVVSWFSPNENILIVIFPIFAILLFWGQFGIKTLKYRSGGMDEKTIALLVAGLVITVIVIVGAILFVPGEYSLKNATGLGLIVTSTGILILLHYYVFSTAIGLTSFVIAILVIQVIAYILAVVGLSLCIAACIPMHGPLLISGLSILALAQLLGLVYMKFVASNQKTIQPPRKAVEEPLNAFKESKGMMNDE
Sequence of Atrial natriuretic peptide receptor 1 (Homo sapiens) (P16066 whole entry, looked up): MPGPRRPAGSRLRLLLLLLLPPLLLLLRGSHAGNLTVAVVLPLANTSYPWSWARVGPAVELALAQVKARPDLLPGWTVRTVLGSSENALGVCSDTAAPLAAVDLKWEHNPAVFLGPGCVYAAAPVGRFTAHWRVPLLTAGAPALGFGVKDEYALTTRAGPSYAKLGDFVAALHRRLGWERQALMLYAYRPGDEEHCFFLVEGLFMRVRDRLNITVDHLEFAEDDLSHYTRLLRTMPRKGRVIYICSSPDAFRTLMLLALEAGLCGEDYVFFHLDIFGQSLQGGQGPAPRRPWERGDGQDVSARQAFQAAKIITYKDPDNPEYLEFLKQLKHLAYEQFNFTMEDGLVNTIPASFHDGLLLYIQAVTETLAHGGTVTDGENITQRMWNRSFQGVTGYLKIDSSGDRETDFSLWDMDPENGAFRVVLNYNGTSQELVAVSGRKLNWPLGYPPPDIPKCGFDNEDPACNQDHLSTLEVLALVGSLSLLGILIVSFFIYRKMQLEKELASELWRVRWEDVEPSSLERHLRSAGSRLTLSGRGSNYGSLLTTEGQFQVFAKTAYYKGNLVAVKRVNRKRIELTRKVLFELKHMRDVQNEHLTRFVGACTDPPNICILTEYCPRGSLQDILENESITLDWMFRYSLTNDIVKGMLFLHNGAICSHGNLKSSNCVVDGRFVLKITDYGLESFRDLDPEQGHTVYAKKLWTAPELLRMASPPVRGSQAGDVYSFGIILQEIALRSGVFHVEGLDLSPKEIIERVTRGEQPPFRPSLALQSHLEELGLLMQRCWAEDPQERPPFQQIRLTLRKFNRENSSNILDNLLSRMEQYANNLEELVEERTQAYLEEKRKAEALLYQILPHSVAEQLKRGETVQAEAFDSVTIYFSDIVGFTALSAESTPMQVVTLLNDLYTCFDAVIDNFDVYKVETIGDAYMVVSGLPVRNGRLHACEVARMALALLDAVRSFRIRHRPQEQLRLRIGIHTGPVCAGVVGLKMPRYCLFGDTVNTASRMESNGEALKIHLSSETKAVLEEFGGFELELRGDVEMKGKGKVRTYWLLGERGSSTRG

On to `Cc1nnc(SCC2=C(C(=O)O)N3C(=O)[C@@H](NC(=O)Cn4cnnn4)[C@H]3SC2)s1`, for which the Potency result in [1], in assay [2], in [3] and in assay [4] was “inactive” in each case. In assay [5], the compound was called inactive.

Consider `CCCNC(C)C(=O)Nc1ccccc1C` (centres undefined), for which the Potency result in assay [1], in [2], in [3] and in [4] was “inactive” in each case.

Turning to `Cc1ccc(S(=O)(=O)NC(=O)NN2CCCCCC2)cc1`, the Potency result in assay [1], in [2], in assay [3] and in [4] was “inactive” each time. Moreover, the outcome in assay [5] and in assay [6] was inactive.

Turning to `C[N+](C)(C)CCOC(=O)CCC(=O)OCC[N+](C)(C)C`, the Potency result in assay [1], in assay [2], in assay [3] and in assay [4] was “inactive” in each case. Moreover, the result in assay [5] and in [6] was inactive.

In the case of `NC/C=C/C(=O)O`, the Potency entry in [1], in [2], in assay [3] and in [4] was “inactive” each time. In addition, in assay [5], the compound was called inactive.

With `NC1=NCC2c3ccccc3Cc3ccccc3N12` (centres undefined), the Potency result in assay [1], in assay [2], in assay [3] and in assay [4] was “inactive” throughout. In assay [5], the compound was classed as inactive.

In the case of `CCn1ccnc1CC1COc2ccccc2O1` (centres undefined), the Potency result in assay [1], in assay [2], in [3] and in [4] was “inactive” each time.

For the compound `O=C(CCNNC(=O)c1ccncc1)NCc1ccccc1`, the Potency result in assay [1], in assay [2], in assay [3] and in assay [4] was “inactive” each time. Moreover, the call in assay [5] was inactive.

Consider `Nc1ncn([C@@H]2O[C@H](CO)[C@@H](O)[C@H]2O)c(=O)n1`, for which the results for the Potency in assay [7] and in [1] were 16.6 µM (active) and 8.2 µM (active), respectively. The IC50 (viability decrease) in assay [8] is 2.35 µM (active). Moreover, in [9], the compound was called inactive. The Potency result in assay [2], in assay [3] and in assay [4] was “inactive” in each case.

With `Cc1cc(C)c(/C=C2\C(=O)Nc3ccccc32)[nH]1`, the outcome in [10], in assay [5] and in [6] was inactive. For the same compound, the Potency result in assay [2], in assay [3] and in assay [4] was “inactive” throughout.

Regarding `FC(F)(F)c1ccccc1-n1ccnc1`, the Potency result in assay [1], in [2], in [3] and in assay [4] was “inactive” in each case. Besides, the call in [5] was inactive.

As to `O=C(O)CN(CCOCCOCCN(CC(=O)O)CC(=O)O)CC(=O)O`, the Potency entry in assay [1], in assay [2], in [3] and in [4] was “inactive” each time. Moreover, the outcome in assay [5] was inactive.

With `N[C@@H](COP(=O)(O)O)C(=O)O`, the Potency result in assay [1], in [2], in assay [3] and in assay [4] was “inactive” each time. Further, the call in assay [5] and in [6] was inactive.

As for `Cc1ccc(Cl)c(Nc2ccccc2C(=O)O)c1Cl`, the Potency result in assay [1], in [2], in assay [3] and in [4] was “inactive” throughout. The compound was called inactive in assay [5].

As for `CC(=O)OC(C)C[N+](C)(C)C` (centres undefined), the Potency entry in [1], in assay [2], in [3] and in assay [4] was “inactive” throughout. Further, the compound was classed as inactive in [5].

Turning to `COC(=O)[C@H]1[C@H]2C[C@@H]3c4[nH]c5cc(OC)ccc5c4CCN3C[C@H]2C[C@@H](OC(=O)c2cc(OC)c(OC)c(OC)c2)[C@@H]1OC`, the Potency result in assay [1], in assay [2], in assay [3] and in assay [4] was “inactive” in each case.

Turning to `Cc1ccc(=O)n(-c2ccccc2)c1`, the Potency result in assay [1], in [2], in [3] and in assay [4] was “inactive” throughout. Further, the compound was called inactive in [5] and in assay [6].

For the compound `CC(C(=O)O)c1ccc(CC2CCCC2=O)cc1` (centres undefined), the Potency result in assay [1], in [2], in assay [3] and in [4] was “inactive” each time. In addition, in [5], the call was inactive.

Turning to `CCOC(=O)C1=C(C)NC(C)=C(C(=O)OC)C1c1cccc(Cl)c1Cl` (centres undefined), the Potency entry in assay [1], in assay [2], in assay [3] and in assay [4] was “inactive” in each case. The compound was called inactive in [5].

For `Nc1nc(N)c2nc(-c3ccccc3)c(N)nc2n1`, the Potency entry in [1], in assay [2], in assay [3] and in assay [4] was “inactive” each time. Also, the outcome in assay [5] was inactive.

Regarding `C(=C\c1ccccc1)/CN1CCN(C(c2ccccc2)c2ccccc2)CC1`, the Potency result in assay [1], in assay [2], in [3] and in assay [4] was “inactive” each time.

Consider `NS(=O)(=O)c1cc2c(cc1Cl)NC(C1CC3C=CC1C3)NS2(=O)=O` (centres undefined), for which the Potency result in assay [1], in assay [2], in assay [3] and in [4] was “inactive” throughout. In addition, the compound was called inactive in assay [5] and in [6].

Take `NCCCNCCSP(=O)(O)O`: the Potency entry in assay [1], in [2], in assay [3] and in assay [4] was “inactive” throughout.

In the case of `Cc1scc2c1N(C(=O)CN1CCN(C)CC1)c1ccccc1NC2=O`, the Potency result in [1], in assay [2], in assay [3] and in assay [4] was “inactive” each time. The compound was called inactive in [5] and in assay [6].

In the case of `NC(Cc1ccc(Cl)cc1)C(=O)O` (centres undefined), the Potency entry in assay [1], in [2], in assay [3] and in [4] was “inactive” throughout. In addition, the outcome in assay [5] was inactive.

On to `CCCOc1ccccc1-c1nc2n[nH]nc2c(=O)[nH]1`, for which the Potency entry in assay [1], in [2], in [3] and in assay [4] was “inactive” in each case. Further, the outcome in [5] and in [6] was inactive.

As to `c1ccc2c(c1)CCCC2C1=NCCN1` (centres undefined), the Potency result in [1], in [2], in assay [3] and in [4] was “inactive” in each case. Besides, the compound was classed as inactive in assay [5].

As to `CCCCNc1ccc(C(=O)OCCN(C)C)cc1`, the Potency result in assay [1], in assay [2], in assay [3] and in assay [4] was “inactive” each time. Moreover, the call in assay [5] and in [6] was inactive.

With `CC(=O)OCC1=C(C(=O)O)N2C(=O)[C@@H](NC(=O)Cc3cccs3)[C@H]2SC1`, the Potency entry in assay [1], in [2], in [3] and in assay [4] was “inactive” each time.

As for `CCCN1C[C@H](CSC)C[C@@H]2c3cccc4[nH]cc(c34)C[C@H]21`, the call in assay [10] and in [5] was inactive. In addition, the Potency entry in [1], in [2], in [3] and in [4] was “inactive” throughout.

Turning to `CN(C)[C@@H]1C(=O)C(C(N)=O)=C(O)[C@@]2(O)C(=O)C3=C(O)c4c(O)ccc(Cl)c4[C@@H](O)[C@H]3C[C@@H]12`, the Potency entry in assay [1], in [2], in assay [3] and in assay [4] was “inactive” throughout. The result in assay [5] and in [6] was inactive.

Consider `CC(N=C(NC#N)Nc1ccncc1)C(C)(C)C` (centres undefined), for which the Potency result in assay [1], in assay [2], in [3] and in [4] was “inactive” each time. The result in [5] and in assay [6] was inactive.

In the case of `COC(=O)[C@@H](N)Cc1ccc(O)c(O)c1`, the Potency entry in assay [1], in assay [2], in assay [3] and in [4] was “inactive” in each case. Moreover, the compound was classed as inactive in assay [5].

In the case of `C[C@]12CC[C@@H]3c4ccc(O)cc4C[C@@H](CCCCCCCCCS(=O)CCCC(F)(F)C(F)(F)F)[C@H]3[C@@H]1CC[C@@H]2O` (some centres undefined), the Potency entry in assay [1], in [2], in [3] and in assay [4] was “inactive” in each case. The compound was called inactive in [5] and in [6].

`CC(C)NNC(=O)c1ccncc1`: the Potency result in assay [1], in assay [2], in [3] and in [4] was “inactive” throughout. Also, the result in [5] was inactive.
